# Measured values: PubChem BioAssay (EPA / NIEHS)
# Inconclusive results are not listed. Some structures have more than one record in an assay (separate samples or runs), and their calls can disagree. The source made the active and inactive calls. How the source made its calls: active means hit-call score of the fitted dose curve at least 0.9, where 1 is the maximum; inconclusive means response in the unintended direction; inactive means score below 0.9.
# Assay: TOX21_p53_BLA_p2_viability: Viability Assessment in the Tox21 HCT-116 p53 Agonism Beta-lactamase Assay, Phase 2 (AID 2283591);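 further: compound exposure lasted 16 h at 37 °C; actives lower the ATP signal meaning cytotoxicity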
# Text: TOX21_p53_BLA_p2 is a cell-based, single-readout assay that uses HCT116, a human intestinal cell line, […] in a 1536-well plate.TOX21_p53_BLA_p2_viability is an assay readout measuring cellular ATP content and detected with CellTiter-Glo Luciferase-coupled ATP quantitation.TOX21_p53_BLA_p2_viability used a type of viability reporter where loss-of-signal activity can be used to understand changes in the cell viability. Furthermore, this assay endpoint can be referred to as a secondary readout, because this assay has produced multiple assay endpoints where this one serves a viability function. To generalize the intended target to other relatable targets, this assay endpoint is annotated to the cell cycle intended target family, where the subfamily is cytotoxicity.
# Thawing Method: Place 14 mL of pre-warmed thaw medium into a 15 mL of conical tub. Remove the vial of cells to be thawed from liquid nitrogen and thaw rapidly by placing at 37C in a water bath with gentle agitation for 1-2 minutes. Decontaminate the vial by wiping with 70% ethanol before opening in a biological safety cabinet. Transfer the vial contents drop-wise into 14 mL of thaw medium in a sterile 15-mL conical tub. Centrifuge cells at 900 rpm for 4 minutes and resuspend in thaw medium. Transfer contents to the T75 tissue culture flask containing Thaw Medium and place flask in a humidified 37C/5% CO2 incubator. Switch to growth medium at first passage.Propagation Method: Aspirate medium, rinse once in DPBS, add 0.25% Trypsin/EDTA and swirl to coat the cell evenly. Add an equal volume of Growth Medium to inactivate Trypsin after 2-3 minutes incubation at 37C. Centrifuge cells at 900 rpm for 4 minutes and resuspend in growth medium. Cell should be passage or fed at least twice a week.Assay Protocol: Harvest cells from culture in growth medium and resuspend in assay medium. 2.2 Dispense 4000 cells/5 uL/well into 1536-well black/clear bottom plates using a Multidrop dispenser. After the cells were incubated at 37C for 5 hours, 23 nL of compounds dissolved in DMSO were transferred to the assay plate by a PinTool resulting in a 217-fold dilution. Incubate the plates for 16 hours at 37C, 5% CO2. Add 1 uL of 6X LiveBLAzer FRET B/G (CCF4-AM) Substrate Mixture to each well using a BioRAPTR dispenser and incubate the plates at room temperature for 2 hours. Measure fluorescence intensity at 460 and 530 nm emission and 405 nm excitation by an Envision detector. Data is expressed as the ratio of 460nm/530nm emissions. Add 4 uL of Cell-titer Glo to each well using BioRAPTR and incubate the plates at room temperature for […]. For cell viability readout that measures cytotoxicity, 4 ul/well of CellTiter-Glo reagent was added into the assay plates using a Flying Reagent Dispenser. After 30 min incubation at room temperature, the luminescence intensity in the plates was measured using a ViewLux plate reader.
SMILES,outcome,AC50
CC(Cl)Cl,inactive,–
[Cl-].[Cl-].[Cl-].[Fe+3],inactive,–
CC(C)(C)NCC(O)c1cc(Cl)c(N)c(Cl)c1 (stereo not given),inactive,–
CN(C)S(=O)(=O)N(SC(F)(Cl)Cl)c1ccccc1,–,87.1 µM (active)
C#C[C@]1(O)C=C[C@H]2[C@@H]3CCC4=CC(=O)CC[C@@H]4[C@H]3CC[C@@]21CC,inactive,–
Cc1ccc2c(c1)C1CN(C)CCC1N2 (stereo not given),inactive,–
C=CC(C)(CCC=C(C)C)OC(=O)c1ccccc1N (stereo not given),inactive,–
Oc1ccc(Cl)c(Cl)c1Cl,inactive,–
N#CC(C#N)=Cc1cc(O)c(O)c(O)c1,inactive,–
S=C=Nc1cccc2ccccc12,inactive,–
O=C(Nc1ccccc1)N(Cc1ccc(Cl)cc1)C1CCCC1,inactive,–
Nc1ccc(Cl)c(Cl)c1,inactive,–
Clc1ccc(CO/N=C(\Cn2ccnc2)c2ccc(Cl)cc2Cl)c(Cl)c1,–,23 µM (active)
Oc1ccc(C2(c3ccc(O)cc3)c3ccccc3-c3ccccc32)cc1,inactive,–
c1ccc2c(c1)CCCC2,inactive,–
Cc1nnc2n1-c1sc(CCC(=O)N3CCOCC3)cc1C(c1ccccc1Cl)=NC2,inactive,–
CN(C)c1ccc(N(C)C)cc1,inactive,–
O=NN1CCCCC1,inactive,–
C1CCC2CCCCC2C1 (stereo not given),inactive,–
[O]=[Cr](=[O])([OH])[O][Cr](=[O])(=[O])[OH],–,15.1 µM (active) [middle of 4 runs]

SMILES,outcome,AC50
COC(=O)C(Br)CBr (stereo not given),inactive,–
NCCCNCCCN,inactive,–
CN1C(=O)NC(=O)C(C)(C2=CCCCC2)C1=O (stereo not given),inactive,–
COc1ccc(OC)c([C@@H](O)[C@H](C)N)c1,inactive,–
CC(C)NCC(O)c1ccc(N)c(C#N)c1 (stereo not given),inactive,–
CCC(C)Cl (stereo not given),inactive,–
c1cc(OCC2CO2)ccc1Cc1ccc(OCC2CO2)cc1 (stereo not given),inactive,–
CN1[C@@H]2CC[C@H]1CC(OC(=O)c1cc(Cl)cc(Cl)c1)C2 (stereo not given in full),inactive,–
Nc1ccncc1,inactive,–
CC[C@H]1C[C@H]2[C@@H]3CCC4=CC(=O)CC[C@@H]4[C@H]3CC[C@]2(C)[C@H]1O,inactive,–
[N-]=[N+]=CC(=O)OC[C@H](N)C(=O)O,inactive,–
O=C(N/N=C/c1ccc([N+](=O)[O-])o1)c1cc([N+](=O)[O-])cc([N+](=O)[O-])c1O,inactive,–
O=[N+]([O-])c1cc(I)c(O)c(I)c1,–,7.77 µM (active)
CN1CCc2cc(Cl)c(O)cc2[C@H]2c3ccccc3CC[C@@H]21,inactive,–
O=CC(Br)(Br)Br,inactive,–
C=C1CC[C@@]2(O)[C@H]3Cc4ccc(O)c5c4[C@@]2(CCN3CC2CC2)[C@H]1O5,inactive,–
c1ccc2c(c1)[nH]c1cnccc12,inactive,–
CC(Cc1ccc(C(C)(C)C)cc1)CN1C[C@@H](C)O[C@@H](C)C1 (stereo not given in full),inactive,–
c1ccc(Nc2ccc3ccccc3c2)cc1,inactive,63.2 µM (active)
